Compound activity as filed in PubChem BioAssay.
CYP2C19 act: cytochrome P450 2C19 (human) activation. 96,000 tested, under 10 active. activation factor at 5 µM. recombinant CYP2C19, luciferin-H EGE luminescence; hits give high values; 0 = fully inhibited enzyme, 1 = untreated enzyme. P33261;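 active means activation factor of at least 2 at 5 µM in the primary screen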;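 further: 0 = wells with 2.5 mM tranylcypromine and 1 = vehicle-only wells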
CYP2C9 inh: inhibitors of human CYP2C9. inhibition, % at 5 µM. AID 777. 96,000 tested, 20% active. CYP2C9 Supersomes, luciferin-H conversion, luminescence. P11712;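 active means blocking of liver enzyme CYP2C9 beyond about 50% at 5 µM, limit read from the data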
CYP2C19 inh: blocks human cytochrome P450 2C19. P33261. inhibition, % at 5 µM. 96,000 tested, 21% active. CYP2C19 Supersomes, luciferin-H EGE luminescence, 30 min;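 active means CYP2C19 inhibition above a set limit at 5 µM in the primary screen, cut at about 50% in these data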;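 further: plate controls were negative control wells for no effect and 2.5 mM tranylcypromine positive control for full effect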
Pyk2 oligo antag: blocks oligomerization of human Pyk2 in cells | Q14289 | Q293 cells, Pyk2 FERM NanoBiT luminescence; hits give low values | z-score (the deposit names both 25 µM and 10 µM) | 99,000 tested, 0.83% active;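 active means Z-score of -3 or lower, scaled per plate to the spread of control and sample wells; inactive means z-score above -3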;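 further: negative z-score means lost luminescence so less FERM oligomerization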
CYP2C9 activ: activators of human CYP2C9; P11712; recombinant CYP2C9, luciferin-H conversion, luminescence; hits give high values; factor 1 = untreated enzyme, 0 = blocked; activation factor at 5 µM; 96,000 tested, 1.4% active; AID 1024;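 active means activation factor of 2 or more for CYP2C9 at a 5 µM dose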;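 further: 0 = sulfaphenazole-blocked wells and 1 = vehicle-only wells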
Numbers without * were called inactive; x = not tested or not shown. Most compounds without a hit are left out; they make up all but 28% or so of the library.

SMILES	CYP2C19 act	CYP2C9 inh	CYP2C19 inh	Pyk2 oligo antag	CYP2C9 activ
CCOC(=O)C1CCCN(c2nc3ccccc3nc2C(C#N)C(=O)NCc2ccccc2)C1 (stereo not drawn)	0.7	62*	28	-0.53	0.4
COC(=O)C(O)(CC(=O)c1ccc(OC)cc1)C(F)(F)F (stereo not drawn)	0.4	4	63*	-0.3	1
COc1cc(C(=O)NCC(C)C)c([N+](=O)[O-])cc1OC	1.2	-18	-19	0.94	1.2
COc1ccc(C)cc1S(=O)(=O)N(CC(=O)N1CCCC1)c1ccccc1	0.9	89*	14	0.52	0.1
O=C(Cc1cccs1)Nc1nc2c(ccc3ccccc32)s1	0.6	64*	41	-0.55	0.4
CCOC(=O)C(C)Sc1snnc1C (stereo not drawn)	x	x	x	1.6	x
Cc1cccc(/C(N)=N/OC(=O)c2cccs2)c1	0.8	38	22	-0.4	0.6
COc1ccc(NC(=O)C(NC(C)=O)C(=O)NCc2ccc(F)cc2)cc1 (stereo not drawn)	0.5	15	54*	0.4	0.9
CCOc1ccc(-c2cc(C(=O)O)c3ccccc3n2)cc1	1.3	57*	-25	-0.2	0.4
CCOC(=O)c1c(C)oc2cc(Br)c(OC(=O)N3CCOCC3)cc12	0.2	51*	76*	-0.31	0.5
O=C1CC(O)(c2ccccc2)C(c2ccccc2)=C1c1ccccc1 (stereo not drawn)	x	x	x	-1.2	x
CCC1CC2(C)NC(=O)c3c(sc4c3CC(C)(C)OC4)N2C1=O (stereo not drawn)	1	7	1	-0.54	0.9
CCOC(=O)N1CCN(C(=O)c2cccn3c(=O)c4cc(Cl)ccc4nc23)CC1	0.7	40	27	0.66	0.6
Cc1cc(/C=N/NC(=O)c2nn(C)cc2Cl)c(C)n1-c1cccc(Br)c1	x	x	x	-1.1	x
CN(/C=C/C(=O)C(F)(F)C(F)(F)F)Cc1ccccc1	0.4	10	62*	-0.12	0.9
Fc1ccc(CSc2ncnc3sc4c(c23)CCCC4)cc1	0.7	26	28	-0.3	0.7
COc1ccc(/C=C2\C(=O)NCC(=O)N2Cc2ccccc2)cc1	0.4	53*	65*	-1.3	0.5
C=CCSC1=C(C#N)C(c2ccccc2OCC)C(C#N)C(=O)N1 (stereo not drawn)	0.4	54*	55*	-0.25	0.5
O=S(=O)(c1ccccc1)c1nc(-c2ccco2)oc1NCc1ccco1	0.5	29	47	-0.33	0.7
c1ccc2c(c1)CCOC2CNCCCN1CCCCC1 (stereo not drawn)	x	x	x	0.52	x
CC(OC(=O)Cc1coc2cc3c(cc12)CCC3)C(=O)NCc1ccc2c(c1)OCO2 (stereo not drawn)	0.8	13	17	0.15	0.9
CS(=O)(=O)N(CCc1ccccc1)CC(=O)NCc1ccco1	0.3	12	66*	-0.01	0.9
Cc1cccc(N2CCN(C(=O)n3ccnc3)CC2)c1C	0	86*	100*	0.52	0.1
COC(=O)Cn1nc(-c2ccccc2)c2ccccc2c1=O	0.7	-18	34	0.71	1.2
C=CCNC(=O)c1onc(CSc2ccc(F)cc2)c1C(=O)O	0.9	22	13	x	0.8
SMILES	CYP2C19 act	CYP2C9 inh	CYP2C19 inh	Pyk2 oligo antag	CYP2C9 activ
CCOc1ccc(N2CC(C(=O)Nc3ccccc3F)CC2=O)cc1 (stereo not drawn)	0.8	68*	16	0.44	0.3
COc1ccc(C(c2c(O)ccc3ccccc23)N2CCOCC2)c(OC)c1 (stereo not drawn)	0.1	93*	87*	-1.7	0.1
O=C(OCc1cc2ccccc2[nH]c1=O)c1ccccc1	0.4	44	59*	1.9	0.6
O=C(NCc1ccncc1)Nc1cccc(Cl)c1	0.1	81*	90*	0.59	0.2
O=C(CSc1ccc(Cl)cc1)OCc1nnc(-c2ccccc2)o1	1	12	3	0.57	0.9
CCOC(=O)C(NCc1ccccn1)(NC(=O)c1cccnc1)C(F)(F)F (stereo not drawn)	0.8	10	16	0.76	0.9
CCOc1ccc(NC(=O)CCN2CCN(S(=O)(=O)c3cc(Cl)ccc3OC)CC2)cc1	0	68*	96*	0.67	0.3
COc1ccc(S(=O)(=O)CCC(=O)NCCc2ccc(C)cc2)cc1	0.4	75*	57*	3.4	0.2
CCn1nnnc1SCC(=O)Nc1nc(C)c(C)s1	x	x	x	-0.07	x
Cc1ccc2c(c1)N(CCC(=O)NCc1cccs1)C(=O)C(C)O2 (stereo not drawn)	0	74*	97*	0.43	0.3
CCSc1nc2c(c(=O)[nH]1)C(c1ccncc1)C(C(=O)OC(C)C)=C(C)N2 (stereo not drawn)	0.1	57*	90*	0.75	0.4
COc1ccccc1C(=O)Nc1c2c(nn1-c1cccc(C)c1C)CS(=O)C2 (stereo not drawn)	0.6	26	40	0.14	0.7
O=C(Cn1c(=O)n(CC2CCCO2)c(=O)c2ccccc21)c1ccc(Cl)c(Cl)c1 (stereo not drawn)	0.9	33	6	-2	0.7
O=C(c1ccccc1)N1CCC(c2nc3c(nnn3Cc3ccccc3Cl)c(=O)[nH]2)CC1	0.6	63*	40	-2.6	0.4
O=C(NCC1CCCO1)c1c(O)c2c([nH]c1=O)CCCC2 (stereo not drawn)	0.9	14	12	0.24	0.9
O=C(Nc1nnc(C2CC2)s1)c1ccncc1	0.8	56*	16	-0.54	0.4
COC(=O)Cc1c(O)ccn(Cc2cccc3ccccc23)c1=O	0.4	47	64*	-0.71	0.5
COC(=O)c1c(NC(=O)c2ccco2)sc(C(=O)N2CCCC2)c1C	0.7	61*	26	-0.51	0.4
CCOC(=O)CSc1nnc(CNC(=O)c2ccc(OC)cc2OC)n1-c1ccc(OC)cc1	0.9	22	14	0.5	0.8
COc1cccc(S(=O)(=O)Nc2cccnc2)c1	0.8	-10	24	0.27	1.1
COc1cccc(CNC(=O)C(=O)NCC2CCCO2)c1 (stereo not drawn)	x	x	x	0.78	x
O=S(=O)(Nc1ccccc1N1CCCCC1)c1ccc(Cl)s1	0.4	12	57*	0.36	0.9
Cc1cccc(N2CCN(C(=O)Cn3sc4nc(C)cc(C)c4c3=O)CC2C)c1 (stereo not drawn)	0.7	54*	26	x	0.5
CCN(CC)S(=O)(=O)c1ccc(NC(=O)C2COc3ccccc3O2)cc1 (stereo not drawn)	0.8	72*	23	0.17	0.3
Cc1ccsc1-c1nc(CSCC(=O)N2CCN(c3ccccc3)CC2)c(C)o1	0.4	24	63*	x	0.8
CCOC(=O)c1nn(-c2ccc3c(c2)OCO3)cc1O	x	x	x	-0.17	x
